Measurements taken from the supplement of paper PMC11732987, “Enantioselective OTUD7B fragment discovery through chemoproteomics screening and high-throughput optimisation” (Communications Chemistry, 2025).

What was measured:
Assay in all cases: log2 ratio of Biotin-Ahx-Ub-VS probe labelling (fragment/DMSO); higher = less target engagement (more negative = stronger competition), active = hit call of the paper (q ≤ 0.05, log2 ratio ≤ -1)
Conditions in all cases: compound concentration: 200 uM; treatment time: 3 h
USP19 = target: T1, USP19 (UniProt O94966)
T1 sequence (whole entry): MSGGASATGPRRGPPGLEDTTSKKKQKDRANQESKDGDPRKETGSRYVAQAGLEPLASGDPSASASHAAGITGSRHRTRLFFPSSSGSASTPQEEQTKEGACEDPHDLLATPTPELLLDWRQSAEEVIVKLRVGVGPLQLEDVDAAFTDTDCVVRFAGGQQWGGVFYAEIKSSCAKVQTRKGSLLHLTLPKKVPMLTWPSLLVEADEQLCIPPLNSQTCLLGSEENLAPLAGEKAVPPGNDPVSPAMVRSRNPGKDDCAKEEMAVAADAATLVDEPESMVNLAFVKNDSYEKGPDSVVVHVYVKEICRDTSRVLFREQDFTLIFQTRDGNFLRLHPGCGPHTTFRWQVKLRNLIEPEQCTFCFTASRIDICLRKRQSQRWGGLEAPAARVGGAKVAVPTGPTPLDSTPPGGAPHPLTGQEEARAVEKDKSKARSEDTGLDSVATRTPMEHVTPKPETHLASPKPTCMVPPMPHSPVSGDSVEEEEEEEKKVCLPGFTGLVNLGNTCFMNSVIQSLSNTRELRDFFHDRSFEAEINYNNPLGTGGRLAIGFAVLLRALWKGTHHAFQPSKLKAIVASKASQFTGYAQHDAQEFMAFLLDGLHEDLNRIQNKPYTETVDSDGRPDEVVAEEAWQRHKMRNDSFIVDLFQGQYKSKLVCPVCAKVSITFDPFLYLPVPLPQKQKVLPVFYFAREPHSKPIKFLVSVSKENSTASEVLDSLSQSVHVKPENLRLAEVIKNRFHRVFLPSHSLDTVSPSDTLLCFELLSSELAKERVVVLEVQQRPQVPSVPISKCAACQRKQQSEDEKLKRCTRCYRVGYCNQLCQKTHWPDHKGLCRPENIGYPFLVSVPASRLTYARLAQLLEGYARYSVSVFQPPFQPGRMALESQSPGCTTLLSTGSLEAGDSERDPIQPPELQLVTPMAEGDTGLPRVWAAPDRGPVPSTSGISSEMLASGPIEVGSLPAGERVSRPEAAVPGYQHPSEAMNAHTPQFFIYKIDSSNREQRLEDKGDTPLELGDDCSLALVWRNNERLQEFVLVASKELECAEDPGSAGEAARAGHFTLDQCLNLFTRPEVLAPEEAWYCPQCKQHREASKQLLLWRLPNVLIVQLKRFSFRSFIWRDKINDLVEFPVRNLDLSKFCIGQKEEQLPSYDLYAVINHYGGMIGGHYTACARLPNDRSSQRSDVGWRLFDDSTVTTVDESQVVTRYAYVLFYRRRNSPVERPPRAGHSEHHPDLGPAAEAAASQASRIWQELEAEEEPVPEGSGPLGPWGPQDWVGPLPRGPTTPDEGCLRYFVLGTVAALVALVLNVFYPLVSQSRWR
In short: (§1)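 HEK293T lysate, 495 µg per sample in Tris/CHAPS/IGEPAL buffer with protease inhibitors, was treated in triplicate with fragment at 200 µM or vehicle for 3 h and then with Biotin-Ahx-Ub-VS at 0.5 µM final for 1 h. Labelled DUBs were NeutrAvidin-enriched, digested with LysC and trypsin, and run by diaPASEF LC-MS/MS. Spectronaut label-free quantities were global-median-normalised, and values are average log2 fragment/vehicle ratios by unpaired t-test on proteins with ≥2 unique peptides.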

USP22 = target: T2, USP22 (UniProt Q9UPT9)
T2 sequence (whole entry): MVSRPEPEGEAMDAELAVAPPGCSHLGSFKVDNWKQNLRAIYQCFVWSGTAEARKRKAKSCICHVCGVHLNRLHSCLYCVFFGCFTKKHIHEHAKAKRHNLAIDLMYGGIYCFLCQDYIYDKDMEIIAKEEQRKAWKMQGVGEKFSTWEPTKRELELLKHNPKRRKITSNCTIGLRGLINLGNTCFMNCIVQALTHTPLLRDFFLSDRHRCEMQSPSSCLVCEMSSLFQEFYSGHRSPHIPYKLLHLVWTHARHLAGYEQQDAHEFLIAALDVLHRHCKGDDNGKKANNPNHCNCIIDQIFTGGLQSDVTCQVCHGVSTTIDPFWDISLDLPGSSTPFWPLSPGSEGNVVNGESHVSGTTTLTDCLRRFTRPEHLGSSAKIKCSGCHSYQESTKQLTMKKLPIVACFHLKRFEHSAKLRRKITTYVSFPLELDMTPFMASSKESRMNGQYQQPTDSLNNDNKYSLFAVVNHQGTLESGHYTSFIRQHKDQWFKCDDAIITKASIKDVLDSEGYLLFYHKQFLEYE
In short: as §1

USP24 = USP24 (UniProt Q9UPU5)
In short: as §1

USP25 = target: T3, USP25 (UniProt Q9UHP3)
T3 sequence (whole entry): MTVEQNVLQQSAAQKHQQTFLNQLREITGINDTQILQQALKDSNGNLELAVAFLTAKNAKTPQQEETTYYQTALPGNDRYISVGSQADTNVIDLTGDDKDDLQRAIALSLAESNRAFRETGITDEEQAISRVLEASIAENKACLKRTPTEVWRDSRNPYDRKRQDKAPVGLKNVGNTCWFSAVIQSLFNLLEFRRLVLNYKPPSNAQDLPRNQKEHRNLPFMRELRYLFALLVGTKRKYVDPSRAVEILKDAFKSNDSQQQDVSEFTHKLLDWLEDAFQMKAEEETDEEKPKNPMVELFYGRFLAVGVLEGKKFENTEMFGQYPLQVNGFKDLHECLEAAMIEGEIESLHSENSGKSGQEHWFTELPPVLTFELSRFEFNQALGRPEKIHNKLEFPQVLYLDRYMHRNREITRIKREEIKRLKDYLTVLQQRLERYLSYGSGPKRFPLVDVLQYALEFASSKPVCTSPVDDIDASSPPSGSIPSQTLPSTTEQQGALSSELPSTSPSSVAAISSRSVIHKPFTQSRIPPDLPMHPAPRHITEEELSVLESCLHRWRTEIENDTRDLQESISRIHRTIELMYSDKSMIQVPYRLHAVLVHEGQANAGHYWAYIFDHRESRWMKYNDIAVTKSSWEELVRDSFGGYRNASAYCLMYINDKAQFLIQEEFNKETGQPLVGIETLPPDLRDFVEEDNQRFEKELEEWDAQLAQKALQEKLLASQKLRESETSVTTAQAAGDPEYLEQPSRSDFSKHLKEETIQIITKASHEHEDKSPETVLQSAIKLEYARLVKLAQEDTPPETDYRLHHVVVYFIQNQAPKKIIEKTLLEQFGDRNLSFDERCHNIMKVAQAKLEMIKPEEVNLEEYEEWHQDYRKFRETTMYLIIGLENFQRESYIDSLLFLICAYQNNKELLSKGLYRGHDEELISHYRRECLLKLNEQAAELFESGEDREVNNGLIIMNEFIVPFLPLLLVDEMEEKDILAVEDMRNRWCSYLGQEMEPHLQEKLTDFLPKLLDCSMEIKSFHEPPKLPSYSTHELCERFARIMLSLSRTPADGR
In short: as §1

USP28 = target: T4, USP28 (UniProt Q96RU2)
T4 sequence (whole entry): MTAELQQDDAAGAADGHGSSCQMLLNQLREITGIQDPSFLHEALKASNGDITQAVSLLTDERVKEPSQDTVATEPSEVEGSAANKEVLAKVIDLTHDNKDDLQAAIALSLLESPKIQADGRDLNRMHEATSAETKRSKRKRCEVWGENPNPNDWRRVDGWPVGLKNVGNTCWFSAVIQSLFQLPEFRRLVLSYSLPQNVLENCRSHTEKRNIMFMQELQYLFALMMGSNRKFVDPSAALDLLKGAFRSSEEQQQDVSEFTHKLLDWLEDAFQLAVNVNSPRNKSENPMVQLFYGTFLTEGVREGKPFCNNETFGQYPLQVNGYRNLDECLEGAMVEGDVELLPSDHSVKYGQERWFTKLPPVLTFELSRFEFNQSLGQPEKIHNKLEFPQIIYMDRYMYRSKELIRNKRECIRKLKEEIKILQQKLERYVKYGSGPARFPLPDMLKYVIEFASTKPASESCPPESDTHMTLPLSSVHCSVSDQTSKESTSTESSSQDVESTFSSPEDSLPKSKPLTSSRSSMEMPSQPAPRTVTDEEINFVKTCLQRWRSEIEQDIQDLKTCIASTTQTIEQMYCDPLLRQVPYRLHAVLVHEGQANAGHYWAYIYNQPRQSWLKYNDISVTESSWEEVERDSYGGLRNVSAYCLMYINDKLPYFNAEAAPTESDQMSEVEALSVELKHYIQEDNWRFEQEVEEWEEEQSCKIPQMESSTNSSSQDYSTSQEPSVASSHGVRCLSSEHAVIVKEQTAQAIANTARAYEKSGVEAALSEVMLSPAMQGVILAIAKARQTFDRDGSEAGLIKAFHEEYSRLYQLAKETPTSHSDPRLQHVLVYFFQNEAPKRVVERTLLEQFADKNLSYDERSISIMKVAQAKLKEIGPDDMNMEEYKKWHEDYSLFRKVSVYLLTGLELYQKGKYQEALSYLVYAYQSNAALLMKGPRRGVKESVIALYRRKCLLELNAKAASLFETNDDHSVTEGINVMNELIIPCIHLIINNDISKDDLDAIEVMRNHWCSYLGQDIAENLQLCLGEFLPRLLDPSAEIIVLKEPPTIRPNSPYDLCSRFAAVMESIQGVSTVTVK
In short: as §1

Measured: log2 ratio of Biotin-Ahx-Ub-VS probe labelling

USP24, sequence (Q9UPU5 whole entry): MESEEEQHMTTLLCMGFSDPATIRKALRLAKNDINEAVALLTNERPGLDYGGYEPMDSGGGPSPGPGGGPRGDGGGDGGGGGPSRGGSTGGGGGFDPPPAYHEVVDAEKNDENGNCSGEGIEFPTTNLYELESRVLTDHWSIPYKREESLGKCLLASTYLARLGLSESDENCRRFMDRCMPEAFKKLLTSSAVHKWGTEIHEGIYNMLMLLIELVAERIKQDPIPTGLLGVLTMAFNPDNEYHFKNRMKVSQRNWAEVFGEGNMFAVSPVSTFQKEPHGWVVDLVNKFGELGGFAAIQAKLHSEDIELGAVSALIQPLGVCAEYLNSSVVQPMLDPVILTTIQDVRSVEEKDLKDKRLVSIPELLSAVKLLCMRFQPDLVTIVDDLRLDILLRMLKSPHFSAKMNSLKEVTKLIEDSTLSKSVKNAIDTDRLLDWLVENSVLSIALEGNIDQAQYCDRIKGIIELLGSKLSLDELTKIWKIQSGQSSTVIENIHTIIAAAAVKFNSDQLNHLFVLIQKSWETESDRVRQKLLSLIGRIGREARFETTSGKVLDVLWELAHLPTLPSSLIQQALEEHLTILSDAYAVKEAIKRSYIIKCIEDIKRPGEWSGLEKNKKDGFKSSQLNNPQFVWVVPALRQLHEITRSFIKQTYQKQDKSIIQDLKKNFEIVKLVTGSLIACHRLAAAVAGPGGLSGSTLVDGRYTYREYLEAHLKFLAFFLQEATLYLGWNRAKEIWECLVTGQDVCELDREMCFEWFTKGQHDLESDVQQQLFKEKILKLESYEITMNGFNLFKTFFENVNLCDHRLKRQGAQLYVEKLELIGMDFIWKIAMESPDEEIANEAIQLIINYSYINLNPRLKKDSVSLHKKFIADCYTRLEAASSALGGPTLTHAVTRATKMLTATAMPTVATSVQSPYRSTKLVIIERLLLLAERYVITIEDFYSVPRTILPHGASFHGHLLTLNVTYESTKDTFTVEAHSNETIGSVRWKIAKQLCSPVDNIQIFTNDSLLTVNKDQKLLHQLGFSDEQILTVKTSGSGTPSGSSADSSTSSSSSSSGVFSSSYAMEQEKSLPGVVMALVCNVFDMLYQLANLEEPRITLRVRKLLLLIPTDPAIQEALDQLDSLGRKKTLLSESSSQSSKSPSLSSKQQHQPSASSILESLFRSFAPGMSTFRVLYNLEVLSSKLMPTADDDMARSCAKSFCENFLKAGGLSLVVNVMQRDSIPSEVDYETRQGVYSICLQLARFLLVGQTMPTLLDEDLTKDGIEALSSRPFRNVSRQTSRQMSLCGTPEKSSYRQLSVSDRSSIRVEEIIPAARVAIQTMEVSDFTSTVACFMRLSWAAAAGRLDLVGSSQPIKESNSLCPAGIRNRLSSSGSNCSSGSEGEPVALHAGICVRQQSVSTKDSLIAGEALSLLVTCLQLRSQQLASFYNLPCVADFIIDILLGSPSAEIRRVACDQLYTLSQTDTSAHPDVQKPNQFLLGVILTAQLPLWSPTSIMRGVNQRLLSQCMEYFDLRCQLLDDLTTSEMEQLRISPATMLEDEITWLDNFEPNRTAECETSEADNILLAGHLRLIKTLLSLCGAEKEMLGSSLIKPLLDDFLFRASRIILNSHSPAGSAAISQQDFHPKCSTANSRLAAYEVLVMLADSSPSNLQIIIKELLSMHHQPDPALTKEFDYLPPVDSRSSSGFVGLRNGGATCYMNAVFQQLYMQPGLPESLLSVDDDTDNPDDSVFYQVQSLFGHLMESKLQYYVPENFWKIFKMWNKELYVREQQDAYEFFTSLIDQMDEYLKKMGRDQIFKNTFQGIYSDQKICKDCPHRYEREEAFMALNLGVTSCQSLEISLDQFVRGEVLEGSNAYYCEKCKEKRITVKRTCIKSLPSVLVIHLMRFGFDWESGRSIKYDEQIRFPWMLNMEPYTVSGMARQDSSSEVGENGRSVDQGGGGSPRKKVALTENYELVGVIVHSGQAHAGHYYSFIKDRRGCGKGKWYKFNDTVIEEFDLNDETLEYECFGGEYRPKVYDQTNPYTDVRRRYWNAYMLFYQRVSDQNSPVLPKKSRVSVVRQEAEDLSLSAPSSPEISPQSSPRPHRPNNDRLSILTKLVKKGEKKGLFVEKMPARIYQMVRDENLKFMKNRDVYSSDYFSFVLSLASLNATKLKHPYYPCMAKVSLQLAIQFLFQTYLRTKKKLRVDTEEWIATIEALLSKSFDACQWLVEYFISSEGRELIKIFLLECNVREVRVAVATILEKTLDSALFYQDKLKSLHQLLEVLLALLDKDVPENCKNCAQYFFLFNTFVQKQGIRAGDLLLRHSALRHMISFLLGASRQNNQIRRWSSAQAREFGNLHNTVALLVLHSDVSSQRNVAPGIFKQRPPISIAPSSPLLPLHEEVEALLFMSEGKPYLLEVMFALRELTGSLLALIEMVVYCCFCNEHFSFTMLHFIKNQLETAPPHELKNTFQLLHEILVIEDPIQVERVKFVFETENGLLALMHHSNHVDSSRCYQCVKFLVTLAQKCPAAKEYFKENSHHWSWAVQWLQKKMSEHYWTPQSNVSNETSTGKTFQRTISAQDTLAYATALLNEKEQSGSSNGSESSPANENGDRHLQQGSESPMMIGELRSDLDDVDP

O=C(CCl)N1CCC(S(=O)(=O)c2ccc(F)cc2)CC1
inactive: USP19 -0.376 | USP22 0.191 | USP24 -0.346 | USP25 -0.444 | USP28 -0.572
